The list is not random: actives were taken first. Their share in the collection is about 6%.
Chronic BCR inh: blocks chronic active B-cell receptor signaling | Potency, µM (top dose mostly 46.1 µM), without a hit: top-dose activity change, negative = inhibition, usual class: inhibitors | ABC-DLBCL IkBa-CBG/CBR reporter, luminescence ratio, 4 h | 0.05% of 340,000 active; active = well fitted inhibition curve with a large enough effect in the signal ratio, with a control signal flat, not every such curve was filed as active; inconclusive = small, poorly fitted or top-dose-only effect, or effect the other way, or a change in a side signal; the % refers to the signal ratio;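 also: potency is read from the fitted curve at half-maximal effect; plate controls were basal doxycycline-induced cells for no effect and cells given 10 µM MG132 for full effect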
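Doxycycline induced both beetle luciferases in TMD8 lymphoma cells; IKK-driven degradation limits the IkappaBalpha-fused green signal, while red luminescence normalises for cell number and nonspecific effects. Compounds tested up to 46 uM, 4 hrs.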
D1 PAM: potentiators of human D1 dopamine receptor; HEK293 TREx D1 cells, calcium flux, dopamine EC20 potentiation; potentiation, % at 10 µM; 0.036% of 360,000 active; in the data active = potentiation above about 30%; also: 0% is about no effect
Target sequence (P21728 whole entry, looked up): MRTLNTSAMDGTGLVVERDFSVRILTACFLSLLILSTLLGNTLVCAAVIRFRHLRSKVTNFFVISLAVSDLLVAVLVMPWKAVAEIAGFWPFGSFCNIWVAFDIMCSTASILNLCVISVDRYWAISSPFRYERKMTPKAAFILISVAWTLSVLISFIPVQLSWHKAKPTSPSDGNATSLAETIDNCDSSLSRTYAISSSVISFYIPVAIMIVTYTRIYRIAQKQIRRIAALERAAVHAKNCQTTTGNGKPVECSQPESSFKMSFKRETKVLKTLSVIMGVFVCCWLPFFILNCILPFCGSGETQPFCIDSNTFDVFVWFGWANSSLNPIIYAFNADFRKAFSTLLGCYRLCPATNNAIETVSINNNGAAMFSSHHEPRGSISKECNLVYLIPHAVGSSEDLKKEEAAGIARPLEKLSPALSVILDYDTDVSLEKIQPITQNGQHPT
D1 antag: antagonists of human D1 dopamine receptor; P21728; HEK293 TREx D1 cells, calcium flux, dopamine EC80; hits give low values; activity change, negative = inhibition, % at 10 µM; 3.2% of 360,000 active; AID 504652; in the data active = activity change below about -30%; also: % is scaled to controls: 0 for no effect and ±100 for the full control effect
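Compound effects on dopamine-evoked calcium signalling were measured in tetracycline-induced HEK293 Trex D1 cells. Dopamine at EC80 followed a 180 s compound pre-read, and fluorescence was tracked kinetically for 180 s more.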
D3 ag: agonists of human D3 dopamine receptor | D3R DiscoveRx beta-arrestin cells, luminescence, 90 min | max activation, % | 0.58% of 410,000 active; in the data active = max activation above about 30%; also: 0% is about no effect
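Agonist-mode cell screen: cells plated at 1500/well and incubated overnight at 37 °C, then exposed to library compounds for 90 min at 37 °C. Detection reagent was added for 30–60 min at room temperature, and luminescence was read.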
D3 antag: blocks the human D3 dopamine receptor | P35462 | D3R cells, DiscoveRx beta-arrestin luminescence, antagonist mode; hits give low values | max response, negative = inhibition, % | 2.5% of 360,000 active; in the data active = max response below about -50%; inconclusive = no clear call, values can overlap the other calls; also: % is scaled to controls: 0 for no effect and ±100 for the full control effect
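Cells expressing the human receptor were seeded at 1500 cells/well, incubated overnight at 37 degrees C in 5% CO2, then exposed to library compounds with dopamine controls for 90 minutes at 37 degrees C before luminescent detection.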
D1 ag: human D1 receptor agonism; P21728; HEK293 T-REx D1 cells, calcium flux, agonist mode; activation, % at 2 µM; 1% of 360,000 active; AID 504660; in the data active = activation above about 30%; also: 0% is about no effect
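Agonism was scored from calcium flux recorded over 180 s (1 read/s) after pintool compound addition, following a 10-cycle baseline. Cells were inducible force-coupled HEK293 TREx D1, plated overnight at 30 C and loaded with no-wash calcium dye.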
* hit, by the source's call; ? = inconclusive; nt = no result shown; ! = not active in a repeat.

SMILES	Chronic BCR inh	D1 PAM	D1 antag	D3 ag	D3 antag	D1 ag
COc1ccc(N(CC(=O)Nc2ccccc2C)S(=O)(=O)c2ccccc2[N+](=O)[O-])c(OC)c1	1%	-4	-5	-1	-10	2
CC(C)C(=O)N1CCC1(C)C(=O)Nc1nc2ccccc2[nH]1 (stereo unspecified)	nt	nt	nt	6	50	nt
CCc1ccc(N2C(=O)CN(Cc3ccc(OC)c(OC)c3)C2=S)cc1	-11%	0	-83*	11	1	2
Cc1ccc(Cn2ccsc2=NC(=O)COC(=O)C(C)C)cc1	6%	-1	-48*	0	11	0
CCC(=O)N1CCN(c2ccc(NC(=O)c3ccc(C#N)cc3F)cc2Cl)CC1	3%	-4	12	17	6	13
O=c1c2ccccc2nnn1Cc1nnc(-c2ccccc2Br)o1	?	6	13	1	2	47*
CCC(=O)Nc1ccc(OCc2nnc3c4ccccc4c(C)nn23)cc1	-7%	5	-15	1	0	3
NC(=O)c1ccc(NC(=O)COC(=O)/C=C/c2ccc3c(c2)OCO3)cc1	7%	1	-41*	-4	-24	8
COc1ccc(-c2ccc(-c3cc(=O)oc4cc(OC)c(OC)c(OC)c34)cc2)cc1OC	-10%	nt	nt	34*	3	nt
CC1CCN(C(=O)CSc2c3c(nc4ccc(Cl)cc24)CCCC3)CC1	nt	0	9	69*	nt	-1
Cc1ccc(S(=O)(=O)N2CCCCC2)cc1NC(=O)CSc1nnc(C2CC2)n1C	3%	nt	nt	-8	-71*	nt
O=C1C(SCCO)=C(SCCO)C(=O)c2ccccc21	?	-6	-32*	-67	-136*	2
CN1C[C@H](C(=O)N[C@]2(C)O[C@@]3(O)[C@@H]4CCCN4C(=O)[C@H](Cc4ccccc4)N3C2=O)CC2c3cccc4[nH]cc(c34)C[C@H]21 (stereo partly specified)	?	-7	-62*	-39	-65*	1
Cc1ccc2oc(=O)cc(CN3CCN(C/C=C/c4ccccc4)CC3)c2c1	-9%	-2	24	-12	-60*	6
O=C(CCn1ccc2cc(S(=O)(=O)N3CCCC3)ccc21)NCc1ccccc1F	-5%	-2	-31*!	2	-14	5
Fc1ccc(-n2ncc3c(Nc4ccc(Oc5ccc(Cl)cc5)cc4)ncnc32)cc1	2%	-2	-27	-20	nt	-2
CCCCNC(=O)C1(C)CCC(=O)N1C1CC1 (stereo unspecified)	nt	nt	nt	3	17	nt
CC(NC(=O)Nc1ccccc1)C(c1cccs1)N1CCN(C)CC1 (stereo unspecified)	9%	-2	-8	1	-6	2
CN(C)c1nc2ccc(OCCN3CCCCC3)cc2s1	-4%	-5	3	-3	-68*	3
COc1ccc(NC(=O)CCS(=O)(=O)c2ccc3nc(C)sc3c2)cc1Cl	nt	-1	-18	3	nt	1
COc1ccc(-c2noc(CSc3nc(N)c(-c4ccccc4)c(=O)[nH]3)n2)cc1OC	21µM*	-7	3	4	31	3
CNC(=S)N1CCN(C(c2ccccc2)c2ccccc2)CC1	-13%	-6	-2	-4	5	0
CN1CCc2cc(Cl)c(O)cc2[C@@H](c2ccccc2)C1	?	-3	-89*	-76	-83*	0
CCC(C(=O)Nc1ccc(C)c(Cl)c1)n1c(=O)c(-c2ccccc2NC(C)=O)nc2ccccc21 (stereo unspecified)	nt	-1	-4	-19	nt	-1
CCOc1ccc(CCNC(=O)Cn2c(=O)c3cccn3c3ccc(F)cc32)cc1OCC	nt	-3	2	2	nt	1
SMILES	Chronic BCR inh	D1 PAM	D1 antag	D3 ag	D3 antag	D1 ag
CCOC(=O)N1CCC(Nc2c(Nc3ccc(F)cc3)c(=O)c2=O)CC1	?	-3	14	-8	-89*	1
CN(Cc1ccccc1)C(=O)[C@@H]1CCCN1C(=O)[C@@H]1CCCN1C(=O)c1cccc2ccccc12	nt	nt	nt	-5	-50*	nt
CCOc1ccc(C(=O)Nc2ccc(N3CCN(C)CC3)cc2)cc1	0%	-7	-24	-1	-4	3
Cc1cccc(NC(=O)C2CCCN(S(=O)(=O)c3cccc4nonc34)C2)c1 (stereo unspecified)	14%	-5	-5	2	-2	4
O=[N+]([O-])c1cc(C(F)(F)F)ccc1NC1CCN(Cc2ccccc2)CC1	1%	-3	-12	-30	-74*	3
CCc1ccc(NC(=O)CN2CCc3ccccc3C2)cc1	-11%	-3	-4	-2	-65*	-1
Cc1noc(/C=C/N(C)C)c1S(=O)(=O)N1CCCC(C(=O)NCc2ccc(Cl)cc2)C1 (stereo unspecified)	13%	-6	-2	5	-5	8
Cc1ccc(-n2nc(-c3ccc(N)cc3)cc2N)cc1	1%	0	-7	-6	6	0
NC(=O)c1ccccc1-c1noc(-c2ccccc2F)n1	?	-4	-19	nt	nt	3
CC(C)Cn1c(N)c(C(=O)COC(=O)Cc2cccs2)c(=O)n(C)c1=O	5%	2	-26	4	6	21
CCN(CC)C(=O)c1sc2c(c1C)c(=O)n(-c1ccc(C)c(C)c1)c(=O)n2Cc1cc(=O)n2c(C)cccc2n1	-4%	-4	-18	-20	nt	0
CCCCC(=O)N1CCN(c2nc(-c3ccc(F)cc3)cs2)CC1	2%	-4	-31*	0	-12	2
O=C(NCC(c1ccco1)N1CCCCC1)c1cccs1 (stereo unspecified)	5%	nt	nt	-5	5	nt
COc1ccc(C(=O)N2CCN(C3CCC(c4ccccc4)CC3)CC2)cc1OC (stereo unspecified)	-3%	-12	-37*	-28	?	-1
CC(=O)c1ccc(Nc2nc3ccccc3nc2-n2nc(C)cc2C)cc1	nt	1	8	9	nt	3
O=C(Oc1ccccc1)c1cccc2cccnc12	?	10	23	-6	-54*	0
COc1ccc(NC(=O)C2(C)CCN2CCc2ccccc2)cc1OC (stereo unspecified)	nt	nt	nt	72*	2	nt
c1ccc(COc2cccc(CN3CCN(c4ccccn4)CC3)c2)cc1	nt	-10	4	39*	-28	0
CCCCN(CC)S(=O)(=O)c1ccc(C(=O)Nc2nnc(CSC)o2)cc1	12%	1	9	-8	-83*	0
CCOc1ccc(-c2nnc3ccc(SCC(=O)N4CCCCC4)nn23)cc1	2%	-10	5	6	1	0
COc1ccc(CN2CCC3CC2c2cc(Cl)ccc23)cc1 (stereo unspecified)	nt	nt	nt	-72	-59*	nt
COCCNC(=O)C1(C)CCCN(C(=O)c2cccc(C(F)(F)F)c2)C1 (stereo unspecified)	nt	nt	nt	-6	-21	nt
O=C(/C=C/c1ccc(F)cc1)NNC(=O)CCN1CCN(Cc2ccccc2)CC1	8%	-4	-16	-26	-19	0

Bioassay records as filed in PubChem BioAssay.
